Measured values published in PubChem BioAssay AID1240 (Sanford-Burnham Center for Chemical Genomics, 2008).
Out of some 50,000 compounds screened, about 800 (1.6%) showed an effect of 50% or more. For the sample, strong results were picked, then their nearest neighbours and some compounds at random.

Molecular target: Bcl-2-like protein 10 (Homo sapiens) (UniProt Q9HD36)
Experiment: TR3 peptide-Bcl-B binding displacers, biochemical primary FP assay, phenotype converters (AID 1240);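 note: 0% = Bcl-B with tracer peptide and DMSO and 100% = tracer peptide lacking Bcl-B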
Settings: GST-Bcl-B / FITC-TR3 peptide fluorescence polarization; stronger effect = higher value; compound at 3.75 mg/L

Chain of Bcl-2-like protein 10 (Homo sapiens) (Q9HD36 whole entry, looked up): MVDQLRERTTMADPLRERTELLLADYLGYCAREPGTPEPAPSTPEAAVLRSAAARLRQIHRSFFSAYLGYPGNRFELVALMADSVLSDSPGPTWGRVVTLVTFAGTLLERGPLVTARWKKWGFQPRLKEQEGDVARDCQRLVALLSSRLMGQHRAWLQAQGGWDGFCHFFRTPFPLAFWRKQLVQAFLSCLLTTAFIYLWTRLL

Row | Structure (SMILES) | displacement [%]
1 | COC(=O)c1ccccc1NC(=O)c1cnn2c(C(F)(F)F)cc(-c3ccccc3)nc12 | 11.9
2 | CN(C)c1ccc(C=Nn2cnnc2)cc1 | -7.2
3 | COc1ccc(C2Nc3ccccc3C(=O)N2Cc2ccco2)cc1COc1c(C)cccc1C (stereo unspecified) | -10.4
4 | COCCOC(=O)c1ccc(NC(=O)COc2ccc3c(C)cc(=O)oc3c2)cc1 | 90.3
5 | O=C(c1ccccc1)N1CCN(C2CC(=O)N(CCc3ccccc3)C2=O)CC1 (stereo unspecified) | 3.9
6 | CCOc1ccc(C(=O)Nc2cccc(C(F)(F)F)c2)cc1Cl | -12
7 | COc1ccc(C2Nc3ccccc3C(=O)N2Cc2ccccc2)cc1Cn1nc(C)c(Br)c1C (stereo unspecified) | 15.4
8 | Cn1c(=O)c(N)c2c3c(cccc31)C(=O)c1ccccc1-2 | 154
9 | CCN1C(=O)c2cccc3c(NC(=O)c4ccc(S(=O)(=O)N5CCOCC5)cc4)ccc1c23 | 8.7
10 | CC1=C(C#N)c2nc(N)c(C#N)c(C)c2/C1=C\c1ccc(C)o1 | -4.4
11 | C=COCCNC(=O)C(=O)Nc1ccc(F)cc1 | 5
12 | CCOc1ccc(Cc2c(C)nc3c(C)cccc3c2Cl)cc1 | -5.7
13 | CCc1ccc(S(=O)(=O)Nc2ccccc2OC)cc1 | 13.8
14 | CCOc1ccc2nc(NC(=O)c3ccccc3O)sc2c1 | -1
15 | O=C1C(NC2CCCCC2)=C(N2CCCCC2)C(=O)c2ccccc21 | 7.4
16 | COc1cccc2cc(-c3nc(-c4ccc(C)c(C)c4)cs3)c(=O)oc12 | 80.5
17 | Cc1ccc(C(=O)/C=C2\C(=O)Nc3ccccc32)cc1 | 6.7
18 | COc1ccc(N/C(C)=C/C(=O)c2ccc(Cl)cc2)c(OC)c1 | 0.8
19 | COc1ccc(C2/C(=C(\O)c3ccc(F)cc3)C(=O)C(=O)N2c2nncs2)cc1 (stereo unspecified) | 11
20 | CC(Sc1nnc(N)s1)c1ccccc1 (stereo unspecified) | 5.2
21 | Cc1cc(=O)oc2cc(OCC(=O)OC(C)C)ccc12 | 1.9
22 | NC(=O)Cn1cc(/C=C2\C(=O)NC(=O)N(Cc3ccccc3)C2=O)c2ccccc21 | 17
23 | O=C1NC(=O)C(=Cc2ccc(OC(=O)c3cccc([N+](=O)[O-])c3)cc2)C(=O)N1 | 1.8

Row | Structure (SMILES) | displacement [%]
24 | CCOc1cc(/C=C2\Sc3ccccc3C2=O)ccc1OC | 0.2
25 | COC(=O)Cn1cc(/C=C2\C(=O)NC(=O)N(c3cccc(F)c3)C2=O)c2ccccc21 | 35.8
26 | COc1cccc(C2C(C(=O)Nc3ccccc3)=C(C)N=c3s/c(=C/c4ccccc4OC)c(=O)n32)c1 (stereo unspecified) | 12.1
27 | CCCCOC(=O)Nc1ccc(S(=O)(=O)Nc2cc(C)ccc2C)cc1 | 7.1
28 | O=C(NCc1ccc2c(c1)OCO2)c1ccc(F)cc1 | 11.2
29 | COc1ccc(N2C(=O)/C(=C\c3cc(OC)ccc3OC)SC2=S)cc1 | 28.3
30 | O=C(Cn1c2ccccc2c(=O)c2ccccc21)N/N=C/c1cc([N+](=O)[O-])ccc1N1CCCCC1 | -6.8
31 | Cc1cccc(-c2noc(-c3cccc([N+](=O)[O-])c3C)n2)c1 | 78.9
32 | O=C(COc1ccc2ccccc2c1)Nc1cc([N+](=O)[O-])ccc1F | 29.5
33 | O=C1NC(=O)/C(=C\c2ccc(Oc3ccc(C(F)(F)F)cc3[N+](=O)[O-])c(Cl)c2)S1 | 5.5
34 | CCOc1ccc(N(CC(=O)N2CCOCC2)S(=O)(=O)c2ccc(SC)cc2)cc1 | -1.3
35 | COc1cc([N+](=O)[O-])ccc1-c1ccc(/C=C2\C(=O)NC(=O)N(c3ccc(C)c(C)c3)C2=O)o1 | 75.5
36 | CCC(c1ccccc1)c1nnc(NC(=O)Nc2cccc(Cl)c2)s1 (stereo unspecified) | -0.8
37 | CC(=O)NCCN=Cc1cc2n(c1O)-c1ccccc1C2=O | 167
38 | C=CCn1c(Cc2ccccc2)n[nH]c1=S | -5.1
39 | Cc1cc(/C=C2/NC(=O)NC2=O)c(C)n1-c1ccc(N2CCOCC2)cc1 | -5.1
40 | CSc1nc2sc3c(c2c(=O)n1Cc1ccccc1)CCN(C)C3 | -6.8
41 | CCOC(=O)C1=C(C)N=c2s/c(=C\c3ccc([N+](=O)[O-])cc3)c(=O)n2C1c1ccc(Cl)cc1 (stereo unspecified) | 9.2
42 | O=C(ON=C1c2ccccc2-c2ccccc21)c1ccc(Cl)cc1Cl | 13.1
43 | O=C1CS/C(=N/N=C/c2ccc(-c3ccc([N+](=O)[O-])cc3)o2)N1 | 41.1
44 | Cc1ccc(S(=O)(=O)NCCSCc2ccccc2Cl)cc1[N+](=O)[O-] | -8.5
45 | COc1ccccc1/C=C1/SC(=Nc2ccc(F)cc2)NC1=O | 161
46 | COc1ccc(CNC(=O)CN(c2c(C)n(C)n(-c3ccccc3)c2=O)S(=O)(=O)c2ccccc2)cc1 | -6.2

Row | Structure (SMILES) | displacement [%]
47 | Cc1cc(Cl)ccc1NC(=O)Cc1ccccc1 | -10
48 | CC1=C(C(=O)OC2CCCCC2)C(c2ccc(Br)cc2)NC(=O)N1 (stereo unspecified) | 17.5
49 | O=C(CSc1n[nH]c(=O)[nH]c1=O)c1ccc(Cl)cc1 | -6.1
50 | COc1ccc(N2C(=O)C3C4C=CC(C4=C(C)C)C3C2=O)cc1 (stereo unspecified) | 120
51 | COC(=O)C1=CN(Cc2ccc(OC)cc2)C=C(C(=O)OC)C1c1cccs1 | 2.9
52 | CN1C(=O)NC(=O)/C(=C/c2ccc(-c3ccc([N+](=O)[O-])cc3Cl)o2)C1=O | 93.6
53 | Nc1c(C(=O)c2ccc(Cl)cc2)sc2nc(-c3ccccc3)ccc12 | -3.6
54 | Cc1ccc(-c2nnc(N)s2)cc1C | 5.1
55 | Cc1ccc(-c2csc(-c3cc4ccccc4oc3=O)n2)cc1 | 154
56 | O=C(Nc1cccnc1)c1ccc(-c2ccc(Br)cc2)o1 | -5.1
57 | COc1ccc(-n2nc3cc(C)c(NC(=O)c4ccc(Br)o4)cc3n2)cc1 | 117
58 | O=C1NC(=S)NC(=O)C1=Cc1ccccc1OS(=O)(=O)c1ccc([N+](=O)[O-])cc1 | -7.8
59 | COc1ccc(C2=C/C(=C\c3cccc(OC(C)=O)c3)C(=O)O2)cc1 | 25.4
60 | COc1ccc(C(=O)Nc2ccc(Br)cn2)cc1OC | 5.1
61 | COc1ccc(C2=NC(=Cc3ccc(Br)cc3)C(=O)O2)cc1 | 22.5
62 | CC(=O)N(c1ccc(Br)cc1)C1SC(=O)N(c2cccc(C)c2)C1=O (stereo unspecified) | -0.5
63 | COc1cc(/C=N/Nc2ncc(C)c(=O)[nH]2)cc(OC)c1O | 6.6
64 | O=C1N/C(=N/N=C\c2ccc(-c3ccc(Cl)cc3)o2)SC1Cc1ccccc1 (stereo unspecified) | 17
65 | O=C(O)CCCCCN1C(=O)C(O)=C(C(=O)/C=C/c2ccccc2)C1c1cccc([N+](=O)[O-])c1 (stereo unspecified) | 96.1
66 | O=C1/C(=C\Nc2ccc3c(c2)OCO3)CCc2ccccc21 | 48.1
67 | CCOc1ccc(C2C(C(=O)/C=C/c3ccccc3)=C(O)C(=O)N2CCCCCC(=O)O)cc1 (stereo unspecified) | -1
68 | Cc1[nH]c2ccccc2c1/C=C/c1nc2ccccc2c(=O)n1Cc1ccccc1 | -5.8
69 | Cc1cc(/C=C2\C(=O)NC(=O)N(c3cccc(F)c3)C2=O)c(C)n1-c1cccc([N+](=O)[O-])c1 | 12.3

Row | Structure (SMILES) | displacement [%]
70 | COc1cc(OC)cc(C(=O)Nc2cc(-c3nc4cc(Cl)ccc4o3)ccc2C)c1 | 110
71 | COc1ccc(N2C(=O)NC(=O)/C(=C\c3ccc(-c4ccccc4C(=O)O)o3)C2=O)cc1 | -88.8
72 | O=C(CSc1nnc(-c2ccccc2)c(-c2ccccc2)n1)Nc1nccs1 | 4.6
73 | COc1cc(C=C2C(=O)N(C)C(=O)N(C)C2=O)ccc1OC(C)c1ccccc1 (stereo unspecified) | 120
74 | COc1ccccc1/C=C1/SC(=O)N(CNc2cccc(Cl)c2)C1=O | 9.1
75 | Cc1ccc(N[C@@H]2O[C@H](CO)[C@@H](O)[C@H](O)[C@@H]2O)cc1 | 11
76 | O=C1S/C(=C\c2ccc(-c3ccc([N+](=O)[O-])cc3)o2)C(=O)N1c1ccccc1 | 70.2
77 | COc1ccc(/C=C(/C#N)c2nc(-c3ccc(Br)cc3)cs2)cc1OC | 101
78 | Cc1ccc(NC(=O)/C(=C/c2ccccc2)c2ccccc2)cc1C | 12.1
79 | Cc1ccc(N2C(=O)NC(=O)/C(=C\c3ccc(-c4ccc([N+](=O)[O-])cc4Cl)o3)C2=O)cc1 | 87.2
80 | COc1cccc(/C=C2\N=C(c3cccs3)OC2=O)c1OC | 59.5
81 | COc1ccccc1CC1S/C(=N\N=C\c2cccc([N+](=O)[O-])c2)NC1=O (stereo unspecified) | 12.9
82 | O=[N+]([O-])/C=C/c1ccc(-c2ccc(Cl)cc2)o1 | 14.7
83 | N#C/C(=C\c1cccs1)c1nc(-c2ccc(Cl)cc2Cl)cs1 | 129
84 | COc1ccc(Cl)cc1NC(=O)C1=C(C)NC(=S)NC1c1ccc(F)cc1 (stereo unspecified) | 11.9
85 | CC(=O)Nc1ccc(Nc2nc3ccccc3nc2Nc2ccc(NC(C)=O)cc2)cc1 | -13.4
86 | COc1ccc(C(=O)Oc2ccc(/C=C3\SC(N)=NC3=O)cc2)cc1 | 10.1
87 | CCOC(=O)c1c(-c2ccccc2)oc2ccc(O)c(CN3CCCC(C)C3)c12 (stereo unspecified) | 11
88 | CCOC(=O)C1=C(C)N=c2s/c(=C\c3ccc4c(c3)OCO4)c(=O)n2C1c1ccc(C)cc1 (stereo unspecified) | -7.1
89 | O=C(Cn1cc(/C=C2\SC(=S)NC2=O)c2ccccc21)Nc1ccccc1 | -11.9
90 | O=C1OC(c2ccccc2Br)=N/C1=C\c1cc2c(cc1Cl)OCO2 | 116
91 | Fc1ccc(Nc2nc(-c3ccncc3)nc3ccccc23)cc1F | 47.8
92 | CCOc1ccc(/C=C2\C(=O)NC(C)=C2C(=O)OC)cc1 | 10.8

Row | Structure (SMILES) | displacement [%]
93 | CC1=C(C(=O)Nc2ccc(C)cc2)C(c2ccccc2Br)NC(=S)N1 (stereo unspecified) | 84.9
94 | CCC(C(=O)Nc1cc(C(=O)OC)ccc1C(=O)OC)c1ccccc1 (stereo unspecified) | 5
95 | O=C1NC(=O)N(c2ccccc2)C(=O)/C1=C\c1ccc(-c2ccc([N+](=O)[O-])cc2Br)o1 | -14.8
96 | Cc1ccc(OCCNc2cc(Cl)ccc2[N+](=O)[O-])cc1C | 0.6
97 | O=C(CC1S\C(=N/N=C/C=C/c2ccccc2)NC1=O)Nc1ccc(C(=O)O)cc1 (stereo unspecified) | 41.6
98 | CCCOc1ccc(N2C(=O)C3C4C=CC(C4=C(C)C)C3C2=O)cc1 (stereo unspecified) | 9.9
99 | COc1ccc(/C=C2/Sc3ccccc3C2=O)cc1Br | 116
100 | CC(=O)Nc1ccc(/C=C(/C#N)C(=O)NCc2ccco2)cc1 | 9.4
101 | O=[N+]([O-])c1ccc(/C=N\Nc2nc(-c3ccccc3)c3cc(Cl)ccc3n2)o1 | -5.3
102 | O=C(Nc1cc(Cl)cc(Cl)c1)c1ccc(-c2ccc([N+](=O)[O-])cc2)o1 | 5.1
103 | C=CCN1C(=O)/C(=C\c2ccccc2)C(C(=O)OC)=C1C | -2.2
104 | O=[N+]([O-])c1ccc(-c2ccc(/C=C/c3ccc4ccccc4n3)o2)cc1 | 14.8
105 | CCOc1ccccc1NC(=O)CN1C(=O)/C(=C\c2cc(OC)c(OC)c(OC)c2)SC1=S | 36.8
106 | CC(=O)CCc1oc2ccc([N+](=O)[O-])cc2c1-c1ccc(C)o1 | 3.5
107 | COc1ccc(Cc2nc(-c3ccc(Cl)cc3)no2)cc1OC | 1.1
108 | Cc1ccc2oc(-c3cc(N)ccc3O)nc2c1 | 5.4
109 | O=C1N=c2ccccc2=C1c1sc(Nc2cccc(Cl)c2Cl)nc1O | 15.8
110 | CC(C)c1ccc(N2C(=O)NC(=O)/C(=C/c3ccccc3O)C2=O)cc1 | 0.6
111 | Cc1ccc(-c2nc(N/N=C/c3ccccc3O)c3ccccc3n2)cc1 | 76.2
